# Source: PubChem BioAssay
# EZH2 inh – EZH2 (human) methyltransferase inhibition. Q15910. 57,000 compounds, 0.35% hits. AID 651548. inhibition, % at 12.5 µM. PRC2 H3K27 methylation, DELFIA TRF, 1 h;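 active = mean inhibition of replicates at least 50% and every single replicate also reaching 50%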;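 also: dimethyl H3K27 on biotinylated H3 21-44 peptide detected by antibody; plate controls were median neutral control wells for no effect and median positive control wells for full effect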
# Active calls of the source: *. The entries come from a sample that favours hits as a whole.
SMILES,EZH2 inh
Cc1cc(C)c(NC(=O)CN(C)S(=O)(=O)c2ccc(F)cc2)c(C)c1,-1
O=C(CC1(O)C(=O)Nc2ccc(I)cc21)c1ccccn1 (stereo unspecified),-19
Cc1cccc(N=C2NC(=O)/C(=C/c3ccc(F)cc3)S2)c1C,42
COc1ccc2oc(-c3cccc(NC(=O)COc4ccc(Cl)cc4)c3)nc2c1,3
COC(=O)COc1cccc(NC(=O)c2ccc(Br)cc2)c1,1
CN(c1ccc(OCC(=O)O)cc1)S(=O)(=O)c1ccc(F)cc1,9
CO[C@@H]1CN(C)C(=O)c2ccc(NS(=O)(=O)c3cccc(F)c3)cc2OC[C@@H](C)N(Cc2cc(F)ccc2F)C[C@H]1C,38
CC1(C)CC[C@]2(C(=O)O)CC[C@]3(C)C(=CCC4[C@@]5(C)C[C@@H](O)[C@H](O)C(CO)(CO)C5CC[C@]43C)C2[C@@H]1O (stereo partly specified),44
Cc1ccc(Cl)cc1N(CC(=O)Nc1ccc(C(N)=O)cc1)S(C)(=O)=O,-1
COCc1cc(O)c(O)c(O)c1-c1c(COC)cc(O)c(O)c1O,88*
CC(=O)c1cccc(NC(=S)NCc2ccccn2)c1,-3
CC(C)c1onc(-c2c(Cl)cccc2Cl)c1COc1ccc(/C=C/c2cccc(C(=O)O)c2)c(Cl)c1,73*
COc1ccc2c(c1)c(CC(=O)O)c(C)n2C(=O)c1ccc(Cl)cc1,7
C[C@@H]1O[C@@H](O[C@H]2[C@H](O[C@H]3CC[C@@]4(C)C(CC[C@]5(C)C4CC=C4C6CC(C)(C)CC[C@]6(C(=O)O[C@@H]6O[C@H](CO[C@@H]7O[C@H](CO)[C@@H](O[C@@H]8O[C@@H](C)[C@H](O)[C@@H](O)[C@H]8O)[C@H](O)[C@H]7O)[C@@H](O)[C@H](O)[C@H]6O)CC[C@]45C)[C@]3(C)CO)OC[C@H](O)[C@@H]2O)[C@H](O)[C@H](O)[C@H]1O (stereo partly specified),20
C[C@H](CO)N1C[C@H](C)[C@H](CN(C)Cc2ccccc2)Oc2cc(C#CC3CC3)ccc2S1(=O)=O,26
Cc1ccc(-c2nc(S(=O)(=O)c3ccc(F)cc3)c(SCC(N)=O)o2)cc1,-1
CC(C)(C)c1ccc(C(=O)NCCNc2ccccc2[N+](=O)[O-])cc1,27
COc1cccc(-c2nnc(SCC(=O)Nc3cccc(Cl)c3)n2C)c1,8
O=C(CCCCCCC(=O)Nc1ccccc1O)N/N=C/c1ccc(-c2ccccc2)c(F)c1,51*
COc1ccc([N+](=O)[O-])cc1CSc1nnc(-c2ccc(NC(C)=O)cc2)n1C,5
O=C(NO)c1cccc(C(=O)N/N=C/c2ccc(O)c(O)c2O)c1,95*
COc1ccc([Si](C)(C)[C@@H]2[C@@H](CCO)O[C@]3(C(=O)N(C)c4c(Br)cc(C)cc43)[C@H]2C)cc1,52*
Cc1ccc(F)c(NC(=O)CSc2nnc(C)s2)c1,6
COC(=O)[C@@H](O)[C@H]1[C@@]2(C)C[C@]3(O)C4[C@@H](O[C@]56CC(=O)O[C@@H](c7ccoc7)[C@@]5(C)CCC([C@]46O)[C@]13C)[C@H]2O (stereo partly specified),100*
CC(C)(C)[S@@](=O)N1Cc2cc(C(=O)NCc3ccncc3)nc(-c3cccc(-c4ccc(C#N)cc4)c3)c2[C@H]1CCO,0
SMILES,EZH2 inh
COc1cc(O)c(CC=C(C)C)cc1C(=O)/C=C/c1ccc(O)c(CC=C(C)C)c1,24
Cc1cccc(OCC(=O)Nc2cccc(C(=O)Nc3ccccc3C(=O)O)c2)c1,42
CC1OC(Oc2cc(O)c3c(=O)c(OC4OC(CO)C(O)C(O)C4OC4OC(C)C(O)C(O)C4O)c(-c4ccc(O)cc4)oc3c2)C(O)C(O)C1O (stereo unspecified),-12
CC1(C)COC(CCC/C=N/NC(=O)CCCCCC(=O)NO)OC1,-49
O=C1c2cccc3cccc(c23)C(=O)N1CCCSc1n[nH]c(-c2ccc(F)cc2)n1,16
Cc1ccccc1-c1nc(S(=O)(=O)c2ccc(Cl)cc2)c(NCc2cccnc2)o1,11
COc1ccc(OC)c(S(=O)(=O)N2CCC(C(=O)Nc3ccc(OC)c(Cl)c3)CC2)c1,1
CC(C)=CCc1cc(/C=C2\OC(=O)C(c3cc4c(cc3O)OC(C)(C)CC4)C2=O)ccc1O (stereo unspecified),78*
C[C@@H]1CN([C@H](C)CO)C(=O)c2cc(NS(=O)(=O)c3cccs3)ccc2O[C@@H]1CN(C)Cc1ccc(-c2ccccc2)cc1,54*
COC(=O)c1ccccc1NC(=O)CCSc1ccc(C)cc1,54*
CCOC(=O)c1c(NC(=O)Cn2cnc3ccccc3c2=O)sc2c1CCCC2,9
